About 4,000 (25%) of roughly 16,000 compounds were called active. Inconclusive results (about 26%) are left out. The call rests on the fitted dose curve; in most records, active means well fitted curve in the direction sought with a large enough effect; inconclusive means small, poorly fitted or top-dose-only effect, or effect the other way; inactive means no such curve, though single readings can be large or run the other way. The list is a sample of the results.

Drawing on PubChem BioAssay AID1851 (National Center for Advancing Translational Sciences (NCATS), 2009), this text covers AC50 and activity, negative = inhibition for 63 compounds.
On the % scale 0 is the no-effect control and ±100 the full control effect.

Sequence of Cytochrome P450 2C9 (Homo sapiens) (P11712 whole entry, looked up): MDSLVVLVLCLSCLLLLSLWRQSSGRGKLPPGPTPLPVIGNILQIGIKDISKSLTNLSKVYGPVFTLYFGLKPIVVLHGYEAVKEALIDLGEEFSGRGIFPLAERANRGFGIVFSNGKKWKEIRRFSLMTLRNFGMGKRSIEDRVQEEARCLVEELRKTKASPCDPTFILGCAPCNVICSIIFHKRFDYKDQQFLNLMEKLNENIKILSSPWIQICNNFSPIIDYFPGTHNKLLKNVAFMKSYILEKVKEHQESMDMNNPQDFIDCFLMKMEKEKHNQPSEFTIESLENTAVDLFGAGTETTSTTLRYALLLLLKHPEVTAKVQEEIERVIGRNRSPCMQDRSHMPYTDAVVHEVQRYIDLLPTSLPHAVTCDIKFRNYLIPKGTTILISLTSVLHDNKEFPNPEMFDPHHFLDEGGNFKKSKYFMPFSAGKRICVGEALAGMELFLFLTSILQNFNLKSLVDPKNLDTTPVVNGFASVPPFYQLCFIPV

This test concerns the target Cytochrome P450 2C9 (Homo sapiens) (UniProt P11712). Kind of test: Cytochrome panel assay with activity outcomes. The settings on record: recombinant CYP, pro-luciferin dealkylation, luminescence, p450-cyp2c9; series mostly up to 57.1 µM.
Take `CCOc1ccc(C(F)(F)F)cc1NC(=O)c1ccc(OC)c([N+](=O)[O-])c1`: the AC50 result is “inactive”. The same measure, in the same setting: the result for `CCN(CC)S(=O)(=O)c1ccc(C(=O)Nc2ncn(Cc3ccccc3)n2)cc1` reads 11.2 µM (active); that for `Cc1ccsc1/C=C1/SC(=O)N(CC(=O)N2CCOCC2)C1=O`, “inactive”. As to `CN(C)c1ncnc2c1ncn2CCn1cnc2c(N(C)C)ncnc21`, the activity, negative = inhibition is -7.75% [at 11.4 µM] (inactive).

In the case of `Cc1ccc(S(=O)(=O)O[C@H]2C[C@@H](C(C)(C)C)CC[C@@H]2c2ccccc2)cc1`, the activity, negative = inhibition is 5.88% [at 11.4 µM] (inactive).

On to `Cc1cc(N)c2cc(NC(=O)Nc3ccc4nc(C)cc(N)c4c3)ccc2n1`, for which the activity, negative = inhibition was -18.2% [at 11.4 µM] (inactive). On the same count and under the same terms, next, `O=C(O)C[C@H](Cc1ccccc1)C(=O)O`: -7.58% [at 11.4 µM] (inactive). Regarding `Cc1ccc(N2C(=O)C(Cl)=C(NCc3ccccc3)C2=O)c(C)c1`, the AC50 was 5.62 µM (active).

For the compound `CCOC(=O)/C(C#N)=C1/C=CN(C)C=N1`, the AC50 entry was “inactive”. Same read-out and setting: next, `Oc1ccc(-c2[nH]ncc2-c2ccc(Cl)cc2)c(O)c1`: 0.794 µM (active); `Cc1ccc(-c2c3c(nc4sc(C(N)=O)c(N)c24)CCC3)cc1`: 8.91 µM (active); `CC(=O)N[C@@H](CC(=O)O)C(=O)O`: “inactive”. Same read-out and setting: the result for `CC1=C(C#N)C(Nc2ccc(Cl)cn2)(C(F)(F)F)C(=O)N1` (stereo not drawn) reads 14.1 µM (active); that for `CCNc1ncc2nc(-c3cccs3)c(=O)n(Cc3cccc(OC)c3)c2n1`, “inactive”.

Consider `Nc1nc(Br)c2ccccc2c1-c1ccc(F)cc1`, for which the AC50 result is “inactive”. On the same count and under the same terms, the result for `CN1CCN(CC(=O)N2c3ccccc3C(=O)Nc3cccnc32)CC1` reads “inactive”. Regarding `NC1=C2NC=N[C@@H]2N(C/C=C\c2ccccc2)C=N1`, the activity, negative = inhibition is 1.29% [at 11.4 µM] (inactive). On to `CN1CCCN(C2C3CC4CC(C3)CC2C4)CC1` (stereo not drawn), for which the AC50 entry was “inactive”.

For the compound `Cn1cccc1C(=O)N1CCC2(CCN(C(=O)Nc3ccccc3)CC2)CC1`, the AC50 result is “inactive”. Take `N#C/C(=C\Nc1ccccn1)C(=O)c1ccco1`: the AC50 is 3.16 µM (active). As for `O=C(Nc1ccc2c(c1)OCCO2)C1CCN(C(=O)c2ccccc2)CC1`, the AC50 result was “inactive”. Consider `Cc1nc(SCC(=O)Nc2ccc3c(c2)OCCO3)c2oc3ccccc3c2n1`, for which the concentration at half-maximal activity (AC50) is 2 µM (active).

In the case of `Cn1c(=O)n2n(c1=O)[C@H]1[C@H](O)[C@H]3O[C@H]3C(=O)[C@H]1CC2`, the activity, negative = inhibition is 7.6% [at 11.4 µM] (inactive).

For the compound `CCOc1ccc(C2=[N+]([O-])C(C)(C)N(O)C2(C)C)cc1`, the AC50 entry was “inactive”.

As for `COc1ccc(C(=O)N2CCC3(CCCN(Cc4ccccc4)C3)CC2)cc1`, the AC50 entry is “inactive”. Take `CCn1c(CCCc2nc3c([nH]2)c(=O)n(C)c(=O)n3C)nc2c1c(=O)n(C)c(=O)n2C`: the activity, negative = inhibition is 6.37% [at 11.4 µM] (inactive). As to `CCOC(=S)NC(=O)c1sc2ccccc2c1Cl`, the AC50 was 0.0631 µM (active).

For the compound `CCOC(=O)c1c(-c2ccc(C)o2)csc1NC(=S)NC(=O)N(C)C`, the AC50 is 10 µM (active). Same read-out and setting: the result for `O=C(COc1ccc(Cl)cc1Cl)N/N=C/CCc1ccccc1` reads “inactive”; that for `CCOC(=O)CN1C(=O)Nc2ccc(Br)cc2C1c1ccccc1` (stereo not drawn), 6.31 µM (active); that for `CCCCCC1=C2CNC(CCC)(C(=O)OC)C=C2C(C)C1=O` (stereo not drawn), 10 µM (active).

On to `Cn1c(=O)c(-c2ccc(F)cc2)nc2cnc(N3CCOCC3)nc21`, for which the AC50 entry was “inactive”. On to `O=c1cc(N2CCOCC2)oc2c(-c3ccccc3)cccc12`, for which the AC50 entry is “inactive”.

On to `CCC(C)N1C(=O)S/C(=C/c2ccc(Sc3nc4ccccc4[nH]3)o2)C1=O` (stereo not drawn), for which the concentration at half-maximal activity (AC50) is 1.26 µM (active).

In the case of `Cc1nn(Cc2c(Cl)cccc2Cl)c(C)c1NC(=O)c1cnn2c(C(F)F)cc(-c3ccccc3)nc12`, the AC50 is 1.26 µM (active).

`Clc1ccc2c(c1)C(c1cccs1)=NNC(c1cccnc1)=N2`: the AC50 is 11.2 µM (active). As for `Cc1c(O)c(=O)n(-c2ccccc2)n1C`, the activity, negative = inhibition is -6.28% [at 25.6 µM] (inactive). Take `CC[N+](C)(CC)CCN1C(=O)c2ccccc2S1(=O)=O`: the activity, negative = inhibition is -0.798% [at 11.4 µM] (inactive).

For `O=C(O)c1cccnc1C(=O)O`, the AC50 result is “inactive”.

Regarding `COc1ccc(-n2c(=O)c(-c3ccc(F)cc3)nc3cnc(OC)nc32)cc1`, the AC50 entry is “inactive”. Same read-out and setting: next, `Cc1ccc(/C=N/n2c(COc3ccccc3)n[nH]c2=S)s1`: 4.47 µM (active); `Cc1ccc(-n2ncc3c(=O)n(CC(=O)NCC4CCCO4)cnc32)cc1` (stereo not drawn): “inactive”. Same read-out and setting: the result for `O=C(CSc1ccccn1)Nc1nc2ccc(Br)cc2s1` reads 7.08 µM (active); that for `Cc1cccc(NC2=NC(=S)N(c3ccc(C(=O)O)cc3)C23CCCCC3)c1`, 25.1 µM (active). On to `COC(=O)N1CCC2(CC1)CCN(c1ccncc1)CC2`, for which the AC50 entry is “inactive”. For the compound `COc1ccccc1CNc1ccnc(-c2ccc(C(=O)N(C)C)cc2)n1`, the activity, negative = inhibition is -10.3% [at 2.29 µM] (inactive). Turning to `CO[C@H]1[C@@H](OC(N)=O)[C@H](O)[C@@H](Oc2ccc3c(O)c(NC(=O)c4ccc(O)c(CC=C(C)C)c4)c(=O)oc3c2C)OC1(C)C`, the activity, negative = inhibition is -30% [at 25.6 µM] (inactive). On to `CC(=O)OC[C@@H]1O[C@H](C/C=N\O[C@@H](C)CN2CCCc3nc(C)c(C)cc32)C=C[C@@H]1OC(C)=O`, for which the activity, negative = inhibition is -0.762% [at 11.4 µM] (inactive). For `Cc1csc(NC(=O)Cc2c[nH]c3ccccc23)n1`, the AC50 was 12.6 µM (active). Regarding `COc1ccc(NC(=O)N2CC3(CCN(C(=O)c4ccco4)CC3)C2)cc1`, the AC50 result is “inactive”. As to `COc1ccc(C(=O)n2c(SC)nc3cc4c(cc32)OCCO4)cc1`, the AC50 was 1.41 µM (active). Same read-out and setting: next, `Cc1nn(CCc2n[nH]c(=S)n2-c2ccc(F)c(Cl)c2)c(C)c1[N+](=O)[O-]`: “inactive”. As for `O=C(CCN1CCCCC1)N1CCc2c([nH]c3ccccc23)[C@H]1c1cccnc1`, the activity, negative = inhibition was 2.98% [at 11.4 µM] (inactive). Turning to `CCOC(=O)c1cccc2c1-c1ccccc1/C2=N/O`, the AC50 was 8.91 µM (active). The same measure, in the same setting: next, `CCCc1nnc(NC(=O)CCC(=O)N2CCN(c3ccccn3)CC2)s1`: “inactive”. Still for that read-out and setting: next, `N#CCSc1ncnc2c1cnn2CCO`: “inactive”. On to `Oc1cc(O)c2c(c1)O[C@H](c1ccc(O)c(O)c1)[C@H](O)C2`, for which the AC50 entry was “inactive”. As to `CN(C)c1ccc(/C=C2/C(=O)N(c3ccc([N+](=O)[O-])cc3)N=C2N2CCOCC2)cc1`, the AC50 entry is “inactive”.

Consider `CCNc1ncc2nc(-c3ccc(F)cc3)c(=O)n(-c3ccc(OC)cc3)c2n1`, for which the AC50 result was “inactive”. Same read-out and setting: the result for `Cc1ccccc1NC(=O)/C(=C/c1ccccc1)c1ccccc1` reads 7.94 µM (active). For the compound `COc1c2c(nc3ccccc13)O[C@@H]([C@@](C)(O)CO)C2`, the AC50 entry was “inactive”. As to `Cc1cccc(NC(=O)N(Cc2nc3ccccc3c(=O)[nH]2)C2CCCC2)c1`, the AC50 was 5.62 µM (active). For the compound `CN(Cc1ccco1)c1cc(-c2ccoc2)ncn1`, the activity, negative = inhibition is -1.76% [at 2.29 µM] (inactive).
